Among all 2,100 compounds or so, about 1,100 (52%) were called active. Another 29% or so got no clear call; they are omitted. Calls follow the shape of the dose curve; as a rule, active = well fitted inhibition curve with a large enough effect; inconclusive = small, poorly fitted or top-dose-only effect; inactive = no such curve, though single readings can be large or run the other way. So high a share suggests a set chosen from earlier hits. The list shows a part of the results.
Target: DNA dC->dU-editing enzyme APOBEC-3F (Homo sapiens) (UniProt Q8IUX4)
Sequence (Q8IUX4 whole entry, looked up): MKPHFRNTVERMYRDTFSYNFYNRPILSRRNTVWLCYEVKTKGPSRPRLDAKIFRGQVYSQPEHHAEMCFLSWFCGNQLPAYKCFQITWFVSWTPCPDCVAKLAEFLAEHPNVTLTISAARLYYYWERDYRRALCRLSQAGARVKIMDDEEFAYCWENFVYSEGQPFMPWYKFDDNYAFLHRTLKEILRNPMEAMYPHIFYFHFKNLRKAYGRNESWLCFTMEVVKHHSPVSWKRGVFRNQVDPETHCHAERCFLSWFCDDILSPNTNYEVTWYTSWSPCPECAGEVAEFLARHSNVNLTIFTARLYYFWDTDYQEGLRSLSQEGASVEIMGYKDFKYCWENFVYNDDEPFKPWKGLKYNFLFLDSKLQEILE
Experiment: qHTS for inhibitors of Vif-A3F interactions: Cherry picks counterscreen; also: nearly all actives have a fitted effect of over 65% in size
Conditions: HeLa A3F-eYFP/Vif cells, eYFP fluorescence, 24 h; series mostly up to 46.1 µM; activity, negative = inhibitor: at the top concentration
Outline: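 HeLa cells stably expressing A3F-eYFP and Vif, cultured overnight, then treated 24 h at 37 degrees C with compounds at several concentrations; yellow fluorescence (488 nm Ex/500-530 nm Em) imaged on Acumen; MG132 positive control.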
% is scaled to controls: 0 for no effect and ±100 for the full control effect; potency is read from the fitted curve at half-maximal effect.

| SMILES | Potency | activity, negative = inhibitor |
| --- | --- | --- |
| CCOC(=O)c1c(C)nc2sc(C(=O)Nc3ccc(OC)cc3)c(N)c2c1-c1ccc(OC)cc1 | 2.8 µM (active) | – |
| COc1ccccc1NC(=O)C1=C(C)Nc2nc3ccccc3n2C1c1cccs1 (configuration not stated) | 1.4 µM (active) | – |
| S=C(Nc1ccccc1)N1CCn2c1nc1ccccc12 | – | -0.0104% [at 36.9 µM] (inactive) |
| Cc1cccc(CSc2nc(-c3cccs3)ccc2C#N)c1 | – | -24.3% (inactive) |
| Nc1nn(-c2ccccc2)c(N)c1N=Nc1ccccc1 | 2.23 µM (active) | – |
| Cc1ccc2nc(/C(C#N)=C/c3ccc(-c4ccc(F)cc4F)o3)[nH]c2c1 | 4.61 µM (active) | – |
| O=C(N/N=C/C=C/c1ccco1)c1ccncc1 | – | -20.7% (inactive) |
| CCC(=O)NC(=S)Nc1cccc(Cl)c1N1CCCC1 | – | -20.3% (inactive) |
| COc1cnc(-c2ccccn2)nc1Oc1ccc(F)cc1F | – | -2.85% (inactive) |
| COc1cc2nc(/C=C/c3ccc(N(C)C)cc3)sc2cc1SC | 11.6 µM (active) | – |
| COc1ccc2c(c1)c1nc3ccccc3nc1n2Cc1ccc(OC)c(OC)c1 | 18.4 µM (active) | – |
| Cc1cc(OCC(=O)Nc2nnc(C3CC3)s2)ccc1Cl | – | -5.8% [at 36.9 µM] (inactive) |
| COc1cc(C(=O)NCCOc2cc(C)cc(C)c2)cc(OC)c1OC | 2.8 µM (active) | – |
| Cc1ccc(N/C(N)=N/c2nc(CSc3nnc(C)s3)cc(=O)[nH]2)c(C)c1 | 1.77 µM (active) | – |
| N#Cc1c(-c2ccccc2F)cc(C2CC2)nc1SCC(=O)c1cccs1 | 14 µM (active) | – |
| COC(=O)C1=COC(C)C2CN3CCc4c([nH]c5cc(OC)c(OC)cc45)C3CC12 (configuration not stated) | – | -28.4% (inactive) |
| CCc1cc(/C=C/c2ccnc3ccccc23)ccc1N(C)C | 20.6 µM (active) | – |
| O=[N+]([O-])c1ccc(N/N=C/c2sc(N3CCOCC3)nc2-c2ccccc2)c(S(=O)(=O)Nc2ccccc2Cl)c1 | 5.8 µM (active) | – |
| Cc1ccc(C)c(Nc2nn3c(=O)c4ccc(C(=O)NCc5cccs5)cc4nc3s2)c1 | 20.6 µM (active) | – |
| CN(C)c1ccc(/C=C2\NC(=S)N(Cc3ccccc3)C2=O)cc1 | 2.23 µM (active) | – |
| COC(=O)c1cccc(NS(=O)(=O)c2ccc(OC)cc2)c1C | 3.53 µM (active) | – |
| COc1ccc2cc(-c3nc(Cl)c4c5c(sc4n3)CC(C)CC5)c(=O)oc2c1 (configuration not stated) | 20.6 µM (active) | – |
| Cc1cc(C)cc(NC(=O)Cn2c(=O)oc3cc(S(=O)(=O)N4CCC(C)CC4)ccc32)c1 | 12.5 µM (active) | – |
| Cc1ccc(S(=O)(=O)c2cc3ccccc3oc2=Nc2ccc3c(c2)OCO3)cc1 | – | -12.3% (inactive) |
| Cc1cccc(N2CCN(C(=O)c3ccncc3)CC2)c1C | 9.94 µM (active) | – |
| O=C(NC(=S)N1CCc2ccccc21)c1ccco1 | – | -3.14% (inactive) |
| CN(C)c1ccc(C=C2SC(=S)NC2=O)cc1 | 7.04 µM (active) | – |
